In PubChem BioAssay AID686978 (National Center for Advancing Translational Sciences (NCATS), 2013):
Screen size: about 420,000 compounds; about 64,000 (15%) were called active. Inconclusive results (about 27%) are left out. Calls come from the whole dose curve; as a rule, active = well fitted inhibition curve with a large enough effect; inconclusive = small, poorly fitted or top-dose-only effect; inactive = flat fitted curve, though single readings scatter. These entries were drawn from the full list. Where a call stands in place of a potency, no number is given.

assay: qHTS for Inhibitors of human tyrosyl-DNA phosphodiesterase 1 (TDP1): qHTS in cells in absence of CPT; conditions: DT40 Tdp1-/- hTDP1 cells, no CPT, ATP luminescence, 48 h; activity change, negative = growth inhibition: at 46.2 µM (top of the series); note: nearly all actives have a fitted effect of over 55% in size
Outline: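 Growth kinetics read by CellTiter-Glo luminescence after ≥48 hr at 37 °C. Cells: DT40 Tdp1-/- stably carrying human TDP1, 400 per well, compound exposure in the absence of CPT (DMSO vehicle).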
Potency is the fitted concentration of half-maximal effect.

Row | Compound | Potency
1 | O=C(CN1C(=O)C2C3C=CC(C3)C2C1=O)NCC1COc2ccccc2O1 (centres undefined) | inactive
2 | COCCn1c(CCC(=O)Nc2cc(C)ccc2C)nc2cccnc21 | inactive
3 | Cc1csc(NC(=O)c2ccc(C)s2)n1 | inactive
4 | CCn1c(SCc2ccc(C)cc2)nnc1-c1nn(-c2ccccc2)ccc1=O | inactive
5 | O=C(Nc1ccccc1C(=O)N1CCCCC1)c1ccco1 | inactive
6 | CCOc1ccccc1-c1cc(C(=O)N2CCOCC2)c2ccccc2n1 | inactive
7 | NC(=O)Nc1ccc(/C=C/c2ccnc3ccccc23)cc1 | 12.6 µM (active)
8 | COc1ccc(NC(=O)CCS(=O)(=O)c2cc3c(cc2Cl)NC(=O)CO3)cc1OC | inactive
9 | Cc1ccc(OC(=O)CSc2nnc(-c3cccs3)o2)cc1 | inactive
10 | CC(=O)c1ccccc1NC(=O)COC(=O)C1COc2ccccc2O1 (centres undefined) | inactive
11 | COc1ccc(CCNS(=O)(=O)c2ccc(Cl)s2)cc1OC | inactive
12 | CC1CCCCC12NC(=O)N(CC(=O)Nc1ccc(S(=O)(=O)Nc3ncccn3)cc1)C2=O (centres undefined) | inactive
13 | CCc1ccc(CN(C)C(C)C(=O)Nc2ccc(S(=O)(=O)N3CCCC3)cc2)cc1 (centres undefined) | 16.4 µM (active)
14 | COP1(=O)C[C@@H](O)[C@@H](O)[C@@H](COCc2ccccc2)O1 (some centres undefined) | inactive
15 | CCC(C)(C)n1nnnc1C(c1cccs1)N1CCN(c2nc3ccccc3s2)CC1 (centres undefined) | 15.8 µM (active)
16 | Cc1noc(C)c1S(=O)(=O)N(C)C[C@H]1OCCCC[C@@H](C)Oc2ccc(NC(=O)CCCN(C)C)cc2C(=O)N([C@H](C)CO)C[C@@H]1C | inactive
17 | Cc1cccc(C(=O)Nc2ccccc2C(=O)NCc2cccnc2)c1 | inactive
18 | Cc1ccc(-n2c(CNc3ccc(F)cc3)nnc2SCC(=O)N2CCOCC2)cc1 | inactive
19 | COc1ccc(CN(C)C(=O)c2cc(-c3ccc(C)cc3C)nc3ccccc23)c(OC)c1OC | 11.6 µM (active)
20 | COCCN1CCn2c(nc3cc(NS(C)(=O)=O)ccc32)C1 | inactive
21 | COc1cccc(NC(=S)N(Cc2ccc(C)cc2)Cc2ccccn2)c1 | inactive
22 | CCCCN1C(=O)/C(=C(/C#N)C(N)=O)c2ccccc21 | inactive
23 | Cc1cccc(NC(=O)N(Cc2cc3cc(C)cc(C)c3[nH]c2=O)CC2COCCO2)c1 (centres undefined) | 16.4 µM (active)
24 | CC(=NCC1CCCO1)c1c(O)[nH]c(=O)[nH]c1=O (centres undefined) | inactive
25 | O=c1n(Cc2cccc(C(F)(F)F)c2)c2ccccc2c2nc(-c3ccccc3)nn12 | 25.9 µM (active)

Row | Compound | Potency
26 | O=C(CNC(=O)c1ccc2ccccc2c1)Nc1ncccc1O | inactive
27 | CN1CCN(C(=O)c2cnn(-c3ccccc3)c2NC(=O)c2ccc([N+](=O)[O-])cc2)CC1 | inactive
28 | Cc1cc2[nH]ncc2cc1NC(=S)NC(=O)c1ccccc1 | 18.4 µM (active)
29 | CCOc1ccc(NC(=O)CN(C)C(=O)c2c(C)noc2C)cc1OCC | inactive
30 | CCc1c(-c2ccccc2)nc(N)c(C#N)c1-c1cccs1 | inactive
31 | CC(=O)N1CCCc2ccc(NS(=O)(=O)c3ccc(F)cc3F)cc21 | inactive
32 | COc1ccc(NC(=O)CN(C)C(=O)c2ccc(COc3ccccc3)o2)cc1 | inactive
33 | O=C(NCc1ccccc1)C1CCN(S(=O)(=O)c2ccc3[nH]c(=O)ccc3c2)CC1 | inactive
34 | O=C(NCc1ccc(F)cc1)C1CCN(C(=O)Nc2ccc(F)cc2)CC1 | inactive
35 | COc1ccccc1NC(=O)C(CC(=O)O)Cc1cc(C)cc(C)c1 (centres undefined) | inactive
36 | COc1ccc(-c2nc(CN3CCC(C(=O)NCc4ccccc4)CC3)c(C)o2)cc1OC | inactive
37 | C=C1CCN([C@@H](Cc2ccccc2)C(=O)N2CCOCC2)S(=O)(=O)c2ccccc21 | inactive
38 | COc1ccc(-c2cc(=O)c3c(O)cc(O[C@@H]4O[C@H](CO[C@@H]5O[C@@H](C)[C@H](O)[C@@H](O)[C@H]5O)[C@@H](O)[C@H](O)[C@H]4O)cc3o2)cc1O | inactive
39 | Cc1nnc(SCCCCSc2nnc(C)c(=O)[nH]2)[nH]c1=O | inactive
40 | CCOC(=O)C1C(c2ccc(Cl)cc2)NC(=S)NC1(O)C(F)(F)F (centres undefined) | inactive
41 | COc1ccc(CN2CCN(Cc3ccc(OC)c(OC)c3OC)CC2)cc1 | inactive
42 | COc1cccc(N(CC(=O)NC2CCCC2)C(=O)Cn2nnc(-c3ccc(C)cc3)n2)c1 | inactive
43 | COc1cc(SC)ccc1C(=O)Nc1nc(C)cs1 | 11.6 µM (active)
44 | COc1ccc(C(=O)Nc2ccc(CN3CCOCC3)cc2)cc1 | inactive
45 | COc1ccc(CC(N)c2csc(NC(=O)Nc3ccc(C(C)C)cc3)n2)cc1 (centres undefined) | 6.51 µM (active)
46 | CSCCC(NC(=O)c1ccccc1)C(=O)N1CCCCCCC1 (centres undefined) | inactive
47 | COc1ccccc1CNS(=O)(=O)CC12CCC(CC1=O)C2(C)C (centres undefined) | inactive
48 | CC(=O)c1nnn(-c2ccc(Cl)cc2C#N)c1C | inactive
49 | Clc1ccc(Nc2ccc3ccccc3n2)cc1 | inactive
50 | COc1ccc(/C=C2/S/C(=N/N=C3\CC4CCC3(C)C4(C)C)NC2=O)cc1 (centres undefined) | inactive

Row | Compound | Potency
51 | O=C(CN1C(=O)NC2(CCCCC2)C1=O)NCCc1c[nH]c2ccccc12 | inactive
52 | O=C(c1ccccc1)N1CCN(c2cc(-c3ccccc3)nc3cc(-c4cccc(Cl)c4)nn23)CC1 | 14.6 µM (active)
53 | O=C(Nc1cccnc1)c1cc(Cl)ccc1Cl | inactive
54 | Nc1nc(SCC(=O)N2CCN(S(=O)(=O)c3ccc(Cl)cc3)CC2)n[nH]1 | inactive
55 | C=CCn1c2c(c3ccccc31)CCC2 | inactive
56 | O=C(CC1C(=O)NCCN1CC(c1ccccc1)c1ccccc1)NCCc1cn[nH]c1 (centres undefined) | inactive
57 | CC1(C)OC(=O)C2=C(CC(c3ccccc3)OC2CCc2ccccc2)O1 (centres undefined) | 23.1 µM (active)
58 | COc1ccc(C(c2nnnn2C2CCCC2)N2CCN(C/C=C/c3ccccc3)CC2)cc1 (centres undefined) | 16.4 µM (active)
59 | O=C(c1csnn1)N1CCC2(CC1)CN(c1ncccn1)C2 | inactive
60 | CCn1cc(C(=O)N2CCN(c3cc(C)ccc3C)CC2)c(=O)c2cc(S(=O)(=O)N(C)C3CCCCC3)ccc21 | 18.4 µM (active)
61 | CCCCN(C(=O)c1ccc(OC(F)(F)F)cc1)c1c(N)n(CCC)c(=O)[nH]c1=O | inactive
62 | CCO/C([O-])=N/c1c[n+](N2CCOCC2)no1 | inactive
63 | O=C(CCN1C(=O)C2C3CCC(C3)C2C1=O)Nc1ccc(Cl)cc1Cl (centres undefined) | inactive
64 | Cc1cc(C)n2nc(SCC(N)=O)nc2n1 | inactive
65 | CCCC(=O)N1CCc2[nH]c3ccccc3c2C1 | inactive
66 | CCCNC(=O)C1(C)CCN(C(=O)c2cc(F)ccc2C)C1 (centres undefined) | inactive
67 | O=C(Cn1ncn2nc(-c3cccs3)cc2c1=O)NCc1cccc(Br)c1 | inactive
68 | O=C(Nc1cccnc1)c1cc([N+](=O)[O-])ccc1Cl | inactive
69 | Brc1cccc(-c2nnc3n2CCC3)c1 | inactive
70 | Cc1ccc(C(=O)Nc2cc3c(cc2N2CCCC2)n(C)c(=O)c(=O)n3C)cc1 | 20.6 µM (active)
71 | C/C(=N/NC(=O)CC(=O)N/N=C(\C)c1ccc([N+](=O)[O-])cc1)c1ccc([N+](=O)[O-])cc1 | inactive
72 | COc1ccccc1CNc1ncncc1-c1cccnc1 | inactive
73 | CCc1ccc(CNC(=O)C2CCN(c3nnc(C)c4c(C)n(-c5ccc(C)cc5)nc34)CC2)cc1 | 5.17 µM (active)
74 | CC(Oc1ccccc1)C(=O)Nc1c2c(nn1-c1ccccc1)CS(=O)C2 (centres undefined) | inactive
75 | CCOC(=O)CCCNC(=O)CN1C(=O)NC(CCc2ccccc2)C1=O (centres undefined) | inactive

Row | Compound | Potency
76 | CC(C)CCN1CCC(C)(NC(=O)c2ccccc2)C1=O (centres undefined) | inactive
77 | CSc1nc(C)cc(SC(C(C)=O)C(=O)Nc2ccccc2)n1 (centres undefined) | inactive
78 | CCn1c2ccccc2c2cc(CC(N)=O)ccc21 | inactive
79 | CCN(CC)S(=O)(=O)c1ccc(N2CCOCC2)c(NC(=O)C2COc3ccccc3O2)c1 (centres undefined) | 16.4 µM (active)
80 | CC(=O)c1cccc(NC(=O)N2CCCC2C(=O)NCCC(C)C)c1 (centres undefined) | inactive
81 | O=C(CNC(=O)c1n[nH]c2ccccc12)Nc1cc(Cl)ccc1Cl | inactive
82 | CCOC(=O)[C@]12CCCC=C1N(CCC1=CCCCC1)C(=O)[C@H](CC(=O)N1CCCCC1)C2 | 5.17 µM (active)
83 | CO[C@H]1O[C@@H]2O[C@@]3(C)CC[C@@H]4[C@@H](C)CC[C@@H]([C@H]1C)[C@@]24OO3 | 0.891 µM (active)
84 | COCCNc1nc(N)c([N+](=O)[O-])c(NCCO)n1 | inactive
85 | O=C(COC(=O)COc1cc(Cl)c(Cl)cc1Cl)NC1CC1 | inactive
86 | CC1(c2ccccc2)NC(=O)N(CC(=O)Nc2cc(Cl)ccc2N2CCOCC2)C1=O (centres undefined) | inactive
87 | Cc1nc2c(OCC(=O)C(C)(C)C)cccn2c1N(C)Cc1cccs1 | inactive
88 | COc1ccc(/C=C2\SC(=S)N(CCC(=O)Nc3cccc(C(=O)O)c3)C2=O)cc1OC | inactive
89 | Cc1cc(NC(=O)c2cccc(N3C(=O)CCC3=O)c2)no1 | inactive
90 | CCC(=O)Nc1c(C(=O)N2CCN(c3ccc(F)cc3)CC2)oc2ccccc12 | 25.9 µM (active)
91 | O=C(CCc1ccccc1)Nc1nn[nH]n1 | inactive
92 | CC1=C(C(=O)OC(C)(C)C)C(c2ccc(Br)cc2)NC(=O)N1CCCC(=O)O (centres undefined) | inactive
93 | Cc1nc([N+](=O)[O-])cn1CC(=O)Nc1ccc2c(c1)OCO2 | inactive
94 | CCOc1cc(/C=N/Nc2cc(C)nc3ccc(C)cc23)ccc1O | 25.9 µM (active)
95 | CC1=C(C(=O)N2CCOCC2)CC(CC(=O)NCc2ccco2)C(=O)N1Cc1ccc(F)cc1 (centres undefined) | inactive
96 | COc1ccc(NC(C)=O)cc1NC(=O)CN1CCN(c2ccccn2)CC1 | inactive
97 | CCN1CCCC1CNC(=O)c1cc2cc(OC)c(OC)cc2[nH]1 (centres undefined) | inactive
98 | CC(C)(C)n1nc2c(c1NC(=O)c1cc3ccccc3o1)CSC2 | inactive
99 | Cc1oc2ncn(CC(C)C)c(=O)c2c1C(=O)N1CCN(c2ccccc2F)CC1 | inactive
